# Assay outcomes from PubChem.
# ALOX12 inhib = qHTS Assay for Inhibitors of 12-hLO (12-human lipoxygenase) | AID 1452, 2008 | purified 12-hLO, xylenol orange hydroperoxide absorbance | 150,000 compounds, 0.12% hits | Polyunsaturated fatty acid lipoxygenase ALOX12 (Homo sapiens), P18054 | Potency, µM (top dose mostly 57.1 µM), without a hit: at the top dose activity change, negative = inhibition, most hits filed as inhibitors; note: potency is the fitted concentration of half-maximal effect; nearly all actives have a fitted effect of over 55% in size
# Target sequence (P18054 whole entry, looked up): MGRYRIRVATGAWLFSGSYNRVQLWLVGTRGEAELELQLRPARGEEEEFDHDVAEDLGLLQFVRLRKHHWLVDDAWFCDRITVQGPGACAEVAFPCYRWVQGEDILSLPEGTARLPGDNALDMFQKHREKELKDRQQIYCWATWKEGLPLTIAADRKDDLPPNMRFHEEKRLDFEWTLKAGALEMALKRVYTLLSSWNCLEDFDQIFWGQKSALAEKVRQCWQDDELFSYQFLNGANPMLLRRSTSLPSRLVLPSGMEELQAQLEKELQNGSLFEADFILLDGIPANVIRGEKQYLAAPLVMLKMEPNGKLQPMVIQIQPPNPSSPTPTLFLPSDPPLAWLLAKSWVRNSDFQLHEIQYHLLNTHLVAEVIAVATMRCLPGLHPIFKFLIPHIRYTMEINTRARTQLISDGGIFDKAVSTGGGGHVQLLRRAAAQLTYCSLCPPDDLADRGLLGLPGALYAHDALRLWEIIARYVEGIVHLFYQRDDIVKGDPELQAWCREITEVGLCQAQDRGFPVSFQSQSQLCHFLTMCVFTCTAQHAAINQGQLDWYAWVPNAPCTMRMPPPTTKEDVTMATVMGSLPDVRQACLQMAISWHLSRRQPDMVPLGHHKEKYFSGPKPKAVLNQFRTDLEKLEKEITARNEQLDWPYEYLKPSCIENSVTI
#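 Purified human 12hLO (150 nM final) was preincubated with compounds for 15 min at room temperature in 25 mM Hepes pH 7.0, 0.01% Triton X-100, then reacted with 40 uM arachidonic acid for 30 min. Hydroperoxide was detected with ferrous iron/xylenol orange.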
# HPGD block = qHTS Assay for Inhibitors of HPGD (15-Hydroxyprostaglandin Dehydrogenase); 15-hydroxyprostaglandin dehydrogenase [NAD(+)] (Homo sapiens), P15428; purified HPGD, NADH fluorescence kinetic, PGE2 substrate; Potency, µM, inactives show top-dose activity change, negative = inhibition, usual class: inhibitors; 150,000 compounds, 4.3% hits; AID 894, 2007; active = well fitted inhibition curve with a large enough effect, not every such curve was filed as active; inconclusive = small, poorly fitted or top-dose-only effect, or another doubt; inactive = no such curve, though single readings can be large or run the other way; note: potency is the fitted concentration of half-maximal effect
#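 NADH formation kinetics: reaction with 30 uM PGE2 and 1 mM NAD+ (final), 20 nM enzyme, Tris-HCl pH 8 with Tween 20, after 15 min compound preincubation at room temperature. Fluorescence change, last versus first of five reads.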
# IMPase cell inh = qHTS Assay for Identifying the Cell-Membrane Permeable IMPase Inhibitors. CHO-M1 cells, IP1 accumulation, HTRF TR-FRET ratio. inhibition (IP1 accumulation), % at 46.1 µM. 120,000 tested, under 10 active. AID 901, 2007; active = well fitted curve in the direction sought with a large enough effect in the signal ratio, not every such curve was filed as active; inconclusive = small, poorly fitted or top-dose-only effect, or a change in a side signal; inactive = no such curve, though single readings can be large or run the other way; the % refers to the signal ratio;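 note: cells stimulated with carbachol in lithium chloride buffer; plate controls were DMSO basal wells for no effect and reference inhibitor wells for full effect; higher means more IMPase inhibition seen as more IP1 and lower FRET ratio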
#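 CHO-M1 cells (CHO stably expressing M1 receptor), compound up to 46 uM final, stimulated with carbachol (50 uM as added) in buffer with 50mM LiCl, pH 7.4, 30 min at 37C. Cytosolic IP1 read by TR-FRET; AC50 from Hill fits.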
# IMPase Li cell = qHTS Assay for Identifying the Cell-Membrane Permeable IMPase Inhibitors: Potentiation with Lithium; CHO-M1 cells, IP1 TR-FRET (IP-One), carbachol + lithium; Potency, µM (doses to about 59.4 µM), without a hit: at the highest dose activity, negative = IMPase inhibition, hits mostly inhibitors; AID 1457, 2008; 210,000 compounds, 0.35% hits;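 note: IP1 builds up when IMPase is blocked and the TR-FRET signal falls; potency is the fitted concentration of half-maximal effect; plate controls were basal vehicle for no effect and high inhibitor control for full effect; nearly all actives have a fitted effect of over 50% in size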
#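 CHO-M1, 2000 cells/well, 16–30 h culture; cpd + low Li+, 30 min 37C; lysis with d2-IP1/Eu-anti-IP1 Ab, 10 min RT; TR-FRET 665/620 ratio and 620 channel; AC50 via Hill.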
# ALOX15B inhib = qHTS Assay for Inhibitors of 15-hLO-2 (15-human lipoxygenase 2). Potency, µM (highest dose often 57.1 µM), for inactives: at the highest dose activity change, negative = inhibition, most hits filed as inhibitors. purified 15hLO-2, xylenol orange hydroperoxide absorbance. Polyunsaturated fatty acid lipoxygenase ALOX15B (Homo sapiens), O15296. 110,000 compounds, 0.56% hits; note: potency is the fitted concentration of half-maximal effect; nearly all actives have a fitted effect of over 60% in size
#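 Purified human 15hLO-2 (50 nM) preincubated 15 min with compound, then 45 uM arachidonic acid for 90 min at RT in 25 mM Hepes pH 7.5, 0.01% Triton X-100. Hydroperoxide detected by Fe-xylenol orange; 573/405 nm absorbance ratio.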
# PNC assembly inh = High Content Assay for Compounds that inhibit the Assembly of the Perinucleolar Compartment; 140,000 compounds, 3.1% hits; AID 2417, 2010; PC3M PTB-GFP, PNC prevalence imaging, 16 h; active compounds read low; activity change (PNC), negative = inhibition, % at 10 µM;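 active = readout at or below -70, meaning at least 70% loss of cells showing the perinucleolar compartment, a nuclear body marking cancer cells; inconclusive = readout between -30 and a set limit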;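 note: plate controls were DMSO wells for no effect and camptothecin positive control wells for full effect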
#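 PC3M cells stably expressing PTB-GFP, 750–1000 cells/well, treated 16 h at 37 °C with compound (23 nl of library stock), in duplicate. After paraformaldehyde fixation and Hoechst stain, imaged at 20x; PNC prevalence scored by image analysis.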
# * = called active by the depositor; ? = inconclusive; . = not tested or not shown; [ ] = dose if it differs, or a comment. Shown are actives, neighbours in structure and some others; about 5.3% of the full set was active somewhere. Unless noted, calls come from the whole dose curve; as a rule, active = well fitted curve in the direction sought with a large enough effect; inconclusive = small, poorly fitted or top-dose-only effect, or another doubt; inactive = no such curve, though single readings can be large; an effect the other way counts as inactive or inconclusive. Unless noted, % is set by controls: 0 for no effect and ±100 for the full control effect.
SMILES,ALOX12 inhib,HPGD block,IMPase cell inh,IMPase Li cell,ALOX15B inhib,PNC assembly inh
COc1cccc(Nc2ncccc2C(=O)Nc2ccccc2)c1,-3.5%,-4.3%,6.5,-0.2%[38.3 µM],25.5%,-80.4*
O=C(OC1CCOC1=O)c1ccc(S(=O)(=O)N2CCCCCC2)cc1 (configuration not stated),-0.6%,15.8µM*,4.6,16.6%[38.3 µM],0.1%,24.7
Cc1ccc2c(c1C)NC(C(=O)O)C1CC=CC21 (configuration not stated),?,10µM*,5.2,-11.7%[38.3 µM],-2.2%[2.29 µM],?
Cc1cccc(N2CCN(C(=O)CCCSc3nc4ccccc4[nH]3)CC2)c1C,-2.9%,-14.9%,3.3,11.3%[38.3 µM],49.9%,33.4
CC(C)(C)OC(=O)[C@H]([C@@H]1N[C@@H](C(=O)O)C(C)(C)S1)N1C(=O)c2ccccc2C1=O,-0.8%[11.4 µM],.,.,.,-5.0%[11.4 µM],.
COc1ccc(CCNC(=O)C2CCC(CNc3c(N4CCCC4)c(=O)c3=O)CC2)cc1OC (configuration not stated),-4.9%,-10.3%,2.5,25.8%[38.3 µM],-0.7%,50.6
Cc1cc(-c2n[nH]c(=S)n2/N=C/c2ccccc2[N+](=O)[O-])n[nH]1,-2.7%,-25.5%,.,-2.5%,.,-16.0
Cc1cc(Cl)c(S(=O)(=O)NCc2ccccc2)cc1OCC(N)=O,5.5%,-3.8%,-8.3,-0.5%[38.3 µM],4.0%,-113.4*
Cn1cnnc1SCC(=O)Nc1sc2c(c1C(N)=O)CCC2,-6.9%,17.8µM*,-4.8,-7.9%[38.3 µM],.,7.1
COc1ccc(-c2nc3c(c4c2C[C@H](c2ccccc2)OC4)CN(C(=O)Nc2cccc(C#N)c2)CC3)c(C)c1,-3.5%[11.4 µM],-1.2%,.,-4.8%,.,.
O=C1CC(c2cc(Br)ccc2F)c2cc3c(cc2N1)CCC3 (configuration not stated),-2.9%,-9.8%,-2.3,8.3%[38.3 µM],-2.3%,-97.2*
COCCn1c(N)c(Sc2ccc([N+](=O)[O-])cc2)c(=O)[nH]c1=O,.,.,.,1.3%,.,.
CSCCOC(=O)COc1ccc(/C=N/NC(=O)c2nn(C)cc2Cl)cc1,0.1%,3.98µM*,.,-4.5%,.,-21.3
COc1cccc(/C=C2\SC(=S)NC2=O)c1OS(=O)(=O)c1ccc(NC(C)=O)cc1,-6.2%,25.1µM*,.,-4.1%,.,39.0
Cc1ccc(S(=O)(=O)n2ccc(-c3ccc(OCc4c(F)cccc4Cl)cc3)n2)cc1,-4.4%,-5.5%,-15.2,8.3%,.,-100.0*
COc1ccc(Br)cc1/C=c1\sc2nc(-c3ccco3)nn2c1=O,-28.7%,14.1µM*,-6.9,6.0%[38.3 µM],2.4%[2.29 µM],-24.7
CS(=O)(=O)Nc1ccc(N2CCCCC2)c(Cl)c1,-2.7%,7.08µM*,-3.9,23.6%[38.3 µM],0.6%,16.5
CCN(CC)c1ccc(/C=C2/C(=O)c3ccc(C(=O)O)cc3C2=O)cc1,2.5%,11.2µM*,.,5.2%,.,-13.1
CC(=O)c1cc2cc(O)ccc2o1,-10.0%,?,-14.9,11.2µM*,-2.9%,?
CN(C)Cc1ccccc1-c1nc(N(C)C)c2ccccc2n1,.,.,.,0.0%,10.2%,.
O=C(CSc1n[nH]c(-c2ccccc2)n1)c1ccc(O)c(O)c1,?,3.55µM*,0.4,-8.1%[38.3 µM],?,5.2
CCCN(CC(=O)Nc1cc(Cl)ccc1Cl)C(=O)/C=C/c1ccco1,1.3%,-24.6%,-5.0,-2.7%,.,?
Cc1ccc(C(O)(C(=O)NN(C(=O)c2ccccc2)c2ccccc2)c2ccc(C)cc2)cc1,4.2%,-0.5%,3.6,14.1%,.,12.7
FC(F)(F)c1cccc(NC(=S)NCc2ccccc2)c1,-23.4%,28.2µM*,10.5,16.6%[38.3 µM],-20.4%,15.1
O=C(Nc1cccc(NC(=O)C2CC3CCCC(C2)C3=O)n1)C1CC2CCCC(C1)C2=O (configuration not stated),-0.9%,6.8%,-3.3,-1.0%,-2.0%,?
O=C1COC(c2ccccc2)C2CCCCN12 (configuration not stated),1.9%,-2.8%,.,-0.9%,.,?
CCc1ccc(NC(=O)CN2C(=O)C(=O)c3ccccc32)cc1,.,.,1.5,.,.,.
CC1CC(C)CN(C(=O)c2ccc(NC(=O)c3ccc(=O)[nH]c3)cc2)C1 (configuration not stated),-2.0%,7.94µM*,.,-2.9%,.,21.0
Cc1noc(C)c1S(=O)(=O)Nc1ccc(C(=O)N2CCCCC2)cc1,1.8%,31.6µM*,-3.5,19.3%[38.3 µM],-0.7%,-19.5
